Values joined by “and” are separate entries in the source; they are usually repeats but may differ in a detail not shown here. Equal entries are not always repeated. Records with an inconclusive call do not appear. A number with no mark means an inactive call. Active and inactive are the calls of the source. The call rests on the fitted dose curve; in most records, active means well fitted curve in the direction sought with a large enough effect; inconclusive means small, poorly fitted or top-dose-only effect, or another doubt; inactive means no such curve, though single readings can be large or run the other way.
On the % scale 0 is the no-effect control and ±100 the full control effect; potency means the concentration at half of the fitted maximal effect.

A short description of this assay: qHTS Assay for Identifying Gametocytocidal Compounds (AID 743244).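 On max response: actives lower the fluorescent signal which means gametocytes are killed.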 The note with it: P. falciparum 3D7 stage III-V gametocytes, alamarBlue, 72 h; max response: hits give low values. In short, it runs like this: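 3D7 gametocytes, stages III–V, 20,000/well; cpd 72 h, 37 °C/5% CO2; + alamarBlue 24 h; fluor. Ex 525/Em 598.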
For `CCC1(CC)C(=O)NC(=O)NC1=O`, the max response was -6.5%. For `COc1cccc2c1C(=O)c1c(O)c3c(c(O)c1C2=O)C[C@@](O)(C(=O)CO)C[C@@H]3O[C@H]1C[C@H](N)[C@H](O[C@@H]2CCCCO2)[C@H](C)O1`, the Potency was 22.4 µM (active). In the case of `O=C(N[C@H]1N=C(c2ccccc2F)c2cccc3c2N(CC3)C1=O)c1cc2ccccc2[nH]1`, the max response is -4.83%. On the same count and under the same terms, to `CN(C)CCc1c[nH]c2ccccc12` belongs 16.8%; to `CCC1(c2cnc[nH]2)Cc2ccccc2C1`, -21.2%. On the same count and under the same terms, the same measure for `CN(C)C(=O)Oc1cc(OC(=O)N(C)C)cc(C(O)CNC(C)(C)C)c1` (stereo not given): 14.4%. Still for that read-out and setting: the same measure for `CC1=C2[C@H]3OC(=O)[C@@H](C)[C@@H]3CC[C@@]2(C)C=CC1=O`: 4.47%; for `COc1ccc(OC)c(CC(C)N)c1` (stereo not given): -18.6%; for `CCOC(=O)c1cncn1C(C)c1ccccc1` (stereo not given): -8.82%. Regarding `CC[C@H](O)C(C[C@H](C)N(C)C)(c1ccccc1)c1ccccc1`, the max response is -14.1%.

As for `C[N+]1(C)[C@@H]2CC[C@H]1CC(OC(=O)C(CO)c1ccccc1)C2` (stereo not given in full), the max response is -7.22% and -0.641%. For the compound `O=C(N[C@@H]1N=C(c2ccccc2F)c2cccc3c2N(CC3)C1=O)c1cc2ccccc2[nH]1`, the max response was -8.36%. Consider `CN1C(=O)[C@@H](NC(=O)c2cc3ccccc3[nH]2)N=C(c2ccccc2)c2ccccc21`, for which the max response is -6.73%.

On to `CCC1(c2ccccc2)CCC(=O)NC1=O` (stereo not given), for which the max response was -3.28%. In the case of `c1ccc2nc(N3CCNCC3)ccc2c1`, the max response is -4.39%. As to `Oc1ccc2[nH]cc(CCCCN3CC=C(c4ccccc4)CC3)c2c1`, the max response was -6.56%.

Take `C[C@]12Cc3nonc3C[C@@H]1CC[C@@H]1[C@@H]2CC[C@@]2(C)[C@H]1CC[C@]2(C)O`: the max response was -3.73%.

With `COc1cc(C[C@@H](C)N)c(OC)cc1C`, the max response is -6.71%. Regarding `COc1cc(CC(C)N)c(OC)cc1Br` (stereo not given), the max response is -17.7% and 14.6%. As to `OC(O)C(Cl)(Cl)Cl`, the max response was -5.08%. On the same count and under the same terms, the same measure for `CCN(CC)CCOC(=O)C(C)(c1ccccc1)c1ccccc1`: 10.8%; for `O=C(O)Cc1ccccc1`: -12.8%. Consider `C[C@@H]1CC[C@H]2[C@@H](C)C(=O)O[C@@H]3O[C@@]4(C)CC[C@@H]1[C@]32OO4`, for which the Potency was 0.132 µM (active). In the case of `NC(N)=NN=C(/C=C/c1ccc([N+](=O)[O-])o1)/C=C/c1ccc([N+](=O)[O-])o1`, the Potency was 7.94 µM (active). As for `COc1cc(N)c(Cl)cc1C(=O)NC1CN2CCC1CC2` (stereo not given), the max response was -2.64%. The same measure, in the same setting: the same measure for `CCCOC(=O)Cc1ccc(OCC(=O)N(CC)CC)c(OC)c1`: -6.3%. On to `CC(C(O)c1ccccc1)N(C)CCOC(c1ccccc1)c1ccccc1` (stereo not given), for which the Potency was 5.01 µM (active). Consider `C[N+]1(CCC(C(N)=O)(c2ccccc2)c2ccccc2)CCCCC1`, for which the max response was -5.02%. The same measure, in the same setting: the same measure for `C[C@]12CC[C@H]3[C@@H](CCC4=CC(=O)CC[C@@H]43)[C@@H]1CC[C@@H]2O`: -13.9% and -1.26%; for `COc1ccc2c3c1O[C@H]1[C@@H](O)C=C[C@H]4[C@@H](C2)N(C)CC[C@@]341`: 7.49%. As to `CCN(CC)CCCN(c1ccccc1)C1Cc2ccccc2C1`, the Potency was 8.91 µM (active).

Take `C#C[C@]1(O)C=C[C@H]2[C@@H]3CCC4=CC(=O)CC[C@@H]4[C@H]3CC[C@@]21CC`: the max response is 2.38%. Still for that read-out and setting: the same measure for `NC(=O)OCCCc1ccccc1`: -5.39%. The same measure, in the same setting: to `CCCCCOc1ccc(C2SC(=O)NC2=O)cc1OCC` (stereo not given) belongs 38.7%. On the same count and under the same terms, the same measure for `CCS(=O)(=O)C(C)(C)S(=O)(=O)CC`: 4.59%.

These data come from PubChem BioAssay (NCATS).
